“And” between values parts separate entries of the source, which are not always exact repeats. Identical values can stand only once. Screen size: about 16,000 compounds; about 5,800 (36%) were called active. Roughly 23% stayed inconclusive and do not appear here. This is one part of the list. Values without a mark were called inactive. Calls come from the whole dose curve; as a rule, active = well fitted curve in the direction sought with a large enough effect; inconclusive = small, poorly fitted or top-dose-only effect, or effect the other way; inactive = no such curve, though single readings can be large or run the other way.
Target: Cytochrome P450 2C19 (Homo sapiens) (UniProt P33261)
Test: Cytochrome panel assay with activity outcomes
Conditions: recombinant CYP, pro-luciferin dealkylation, luminescence, p450-cyp2c19; series mostly up to 57.1 µM
Experimental: The P450 gene superfamily is involved in the metabolism and clearance of xenobiotics. This assay used various human CYP P450 isozymes to measure the dealkylation of various pro-luciferin substrates to luciferin. The luciferin is then measured by luminescence after the addition of a luciferase detection reagent. Pro-luciferin substrate concentration in the assay was equal to its KM for its CYP P450 isozyme. Inhibitors and some substrates limit the production of luciferin, and decrease measured luminescence.
NCGC Assay Protocol Summary:
1, Reagent, 2 uL, Isozyme and Pro-Luciferin
2, Library compounds, 23 nl, 40 uM to 0.24 nM dilution series
3, Controls, 23 nl, Isozyme specific inhibitor
4, Reagent, 2 uL, NADPH regeneration solution
5, Incubation time, 60 min, Isozyme specific temperature
6, Reagent, 4ul, Detection reagent
7, Incubation time, 20 min, Isozyme specific temperature
8, Detection, 1 sec, ViewLux luminescent read
The luciferase-based P450-GloTM Screening Systems were obtained from Promega (Madison, WI) for CYP 1A2 (V9770), CYP 2C9 (V9790), CYP2 C19 (V9880), CYP 2D6 (V9890), and CYP 3A4 Luciferin-PPXE (V9910) and were adapted for 1,536-well microplates and an automated protocol. The control compounds furafylline for 1A2 (F124), sulfaphenazole for CYP 2C9 (S0758), ketoconazole for CYP 2C19 (K1003), quinidine for 2D6 (Q3625), and ketoconazole for 3A4 (K1003) were purchased from Sigma Aldrich (St. Louis, MO). Recombinant P450 enzymes were obtained from baculovirus constructs expressed in insect cells (BD/Gentest).
Medium-binding white solid Kalypsys plates used. Mixtures kept on ice. 1A2: 10 nM 1A2, 100 uM Luc-ME, 100 mM KPO4; 2C9: 10 nM 2C9, 100 uM Luc-H, 25 mM KPO4; 2C19: 5 nM 2C19, 10 uM Luc-H EGE, 50 mM KPO4; 2D6: 5 nM 2D6, 30 uM Luc-ME EGE, 100 mM KPO4; 3A4: 10 nM, 25 uM Luc-PPXE. All amounts are reflected in their final concentration, working concentration is 2x.
NADPH regeneration solution: 1.3 mM NADP+, 3.3 mM glucose-6-phosphate, 3.3 mM MgCl2, 0.4 U/mL glucose-6-phosphate dehydrogenase for all isozymes, 200 mM KPO4 for 3A4. Mixture prepared at RT but kept on ice during automated run.
RT incubation in auxilliary plate hotel for 1A2, 2D6, and 3A4; 37C for 2C9 and 2C19.
Keywords: P450, CYP1A2, CYP2C19, CYP2C9, CYP2D6, CYP3A4, Luciferase, MLSMR, MLSCN, NIH Roadmap, qHTS, NCGC
% is set by controls: 0 for no effect and ±100 for the full control effect.

Cytochrome P450 2C19 (Homo sapiens), sequence (P33261 whole entry, looked up): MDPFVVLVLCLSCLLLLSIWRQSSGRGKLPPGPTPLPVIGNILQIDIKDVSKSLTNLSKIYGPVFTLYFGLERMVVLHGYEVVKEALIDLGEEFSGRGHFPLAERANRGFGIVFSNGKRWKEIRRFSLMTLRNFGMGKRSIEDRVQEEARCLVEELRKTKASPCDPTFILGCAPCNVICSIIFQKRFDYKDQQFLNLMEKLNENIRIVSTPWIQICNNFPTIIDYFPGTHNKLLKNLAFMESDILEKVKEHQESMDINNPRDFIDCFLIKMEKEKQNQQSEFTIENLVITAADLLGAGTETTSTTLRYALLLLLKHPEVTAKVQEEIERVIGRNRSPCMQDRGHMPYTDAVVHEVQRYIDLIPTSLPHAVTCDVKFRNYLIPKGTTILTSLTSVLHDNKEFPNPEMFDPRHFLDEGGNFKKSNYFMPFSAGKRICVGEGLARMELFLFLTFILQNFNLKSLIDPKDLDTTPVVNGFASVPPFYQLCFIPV

| Structure (SMILES) | activity, negative = inhibition | AC50 |
| --- | --- | --- |
| CCCN(CCC)C(=S)NC(=O)c1ccc(Cl)cc1Cl |  | 2.51 µM (active) |
| O=C(c1ccccc1)C1CN(c2ccccc2)CC1c1ccc(Cl)cc1 (stereo not drawn) |  | 3.98 µM (active) |
| O=c1nc(-c2ccccc2)cc(C(F)(F)F)[nH]1 |  | inactive |
| Nc1nc2c(c(=O)[nH]1)CN(c1ccc(S(N)(=O)=O)cc1)CN2 | 24.4% [at 11.4 µM] |  |
| COC(=O)[C@@H]1[C@@H]2C[C@H]3c4[nH]c5cc(OC)ccc5c4CCN3C[C@@H]2C[C@H](OC(=O)c2cc(OC)c(OC)c(OC)c2)[C@H]1OC |  | inactive |
| Cn1cnnc1SCC(=O)n1c2ccccc2c2ccccc21 |  | 8.91 µM (active) |
| Fc1ccc(SCCc2ccncc2)cc1 |  | 0.447 µM (active) |
| CC(=O)NCCNc1ccnc(-c2ccccc2C(F)(F)F)n1 |  | inactive |
| O=C(O)[C@@H]1[C@@H](C(=O)NCc2cccnc2)[C@@H]2C=C[C@@H]1O2 | 6.83% [at 11.4 µM] |  |
| CCNc1ncc2nc(-c3ccccc3)c(=O)n(C3CC3)c2n1 |  | inactive |
| COC(=O)[C@@]1(Cc2ccc(F)cc2)[C@H]2c3cc(C(=O)N4CCCC4)n(CCc4c[nH]c5ccccc45)c3C[C@H]2CN1C(=O)c1ccccc1 |  | 10 µM (active) |
| c1ccc(CNc2ccnc(-c3ccc4c(c3)OCO4)n2)cc1 |  | 2 µM (active) |
| COc1ccccc1C/C(N)=N/OC(=O)c1ccc(C)c([N+](=O)[O-])c1 |  | 8.91 µM (active) |
| CS(=O)(=O)N1CCC2(CCN(Cc3nccs3)CC2)CC1 |  | inactive |
| COC(=O)[C@@]1(Cc2ccc(F)cc2)[C@H]2c3cc(C(=O)N4CCCC4)n(CCc4ccc(O)c(O)c4)c3C[C@H]2CN1C(=O)c1ccccc1 |  | 15.8 µM (active) |
| N=C(N)c1ccccc1 |  | inactive |
| CS(=O)(=O)Nc1c(O)ccc2c1CCC[C@H]2C1=NCCN1 |  | inactive |
| CCOC(=O)C1=C(c2ccccc2)N=c2s/c(=C\c3cccc(O)c3)c(=O)n2C1c1cccs1 (stereo not drawn) |  | 10 µM (active) |
| CCOC(=O)N1CCN(C(=O)CSCc2nc(-c3ccccc3F)oc2C)CC1 |  | 31.6 µM (active) |
| Cc1ccc(-c2ncccc2OC(=O)C23CC4CC(CC(C4)C2)C3)cc1 |  | 14.1 µM (active) |
| CC1CCc2c(C(=O)Nc3nccs3)csc2C1 (stereo not drawn) |  | 2.82 µM (active) |
| Cc1ccc(S(=O)(=O)N[C@@H]2COC(=O)C/C=C\[C@H](C)COC(=O)N[C@@H](C)C(=O)C/C=C\[C@H]2C)cc1 | -6.82% [at 11.4 µM] |  |
| O=C(CCl)Nc1ccc(Oc2cnc3ccccc3n2)cc1 |  | 5.01 µM (active) |
| COc1ccc2nc3c(c([Si](C)(C)C(C)(C)C)c2c1)Cn1c-3cccc1=O |  | 2 µM (active) |

| Structure (SMILES) | activity, negative = inhibition | AC50 |
| --- | --- | --- |
| Nc1ccc(Oc2ccc3nc(-c4ccccc4)c(-c4ccc([N+](=O)[O-])cc4)nc3c2)cc1 |  | 3.55 µM (active) |
| CC(C)(C)c1nnc(NC(=O)c2cc(-c3ccccc3)nc3ccccc23)s1 |  | 5.01 µM (active) |
| CC(C)N1CCC(=NNC(=O)c2ccc(Br)o2)CC1 |  | inactive |
| COc1ccc(-c2nc3cnc(N4CCN(C)CC4)nc3n(CCc3ccccc3)c2=O)cc1 |  | inactive |
| Cc1c(/C=N/NC(=O)c2ccc3c(c2)OCO3)cnn1C |  | inactive |
| COc1ccc(NC(=O)N2CCC3(CC2)CCN(S(C)(=O)=O)CC3)cc1 |  | 3.16 µM (active) |
| CC(C)OC(=O)C(C#N)c1nc2ccccc2nc1N1CCN(Cc2ccccc2)CC1 (stereo not drawn) |  | 0.00562 µM (active) |
| Cc1ccccc1NC(=O)C(C)c1cccc(C(=O)c2ccccc2)c1 (stereo not drawn) |  | 1.26 µM (active) |
| COC(=O)C/C=C\[C@@H](C)[C@@H](/C=N\O[C@@H](C)c1cn([C@H](CO)Cc2ccccc2)nn1)OC | -27.6% [at 11.4 µM] and -8.78% [at 11.4 µM] |  |
| CCc1ccc(N2CC(C(=O)NC3=NCCS3)CC2=O)cc1 (stereo not drawn) |  | 15.8 µM (active) |
| CCCn1c2c(c(O)c(C(=O)NCc3ccccc3)c1=O)CCCC2 |  | 17.8 µM (active) |
| COc1ccc(OC)c(NC(=O)CC(Cc2ccccc2OC)C(=O)O)c1 (stereo not drawn) |  | inactive |
| CC1(C)CO[C@H](CC(=O)O)CN1 |  | 5.01 µM (active) |
| c1cncc(CNc2ncncc2-c2cccnc2)c1 |  | inactive |
| O=C(O)[C@H]1C[C@@H](CP(=O)(O)O)CCN1 |  | 7.94 µM (active) |
| CNc1ncnc2c1ncn2[C@@H]1O[C@H](CO)[C@@H](O)[C@@H]1O | -11.9% [at 25.6 µM] |  |
| CC(C)CO/N=C1/[C@H]2O[C@@H]2[C@@H](O)[C@H]2[C@H]1CCn1c(=O)n(C)c(=O)n12 | -6.23% [at 11.4 µM] |  |
| CN(c1ccc(C(=O)NCc2ccccn2)cc1)S(C)(=O)=O |  | inactive |
| COc1ccc(C2C(=O)N(CCc3ccccc3)CC(=O)N2C2CCCC2)cc1 (stereo not drawn) |  | 11.2 µM (active) |
| CN(C)C(=O)c1ccc(-c2cc(NCc3cccnc3)ncn2)cc1 |  | inactive |
| Oc1ccc([C@@H]2CNCc3sccc32)cc1O |  | inactive |
| Cn1c(=O)c2[nH]c(/N=N\N3CCN(CCO)CC3)nc2n(C)c1=O | 7.88% [at 11.4 µM] |  |
| CCOc1ccc2nc(N3CCCCCC3)sc2c1 |  | 3.98 µM (active) |
| CC(C)(C)c1nc(SCC(=O)Nc2ccc(N3CCOCC3)cc2)c2ccccc2n1 |  | 10 µM (active) |

| Structure (SMILES) | activity, negative = inhibition | AC50 |
| --- | --- | --- |
| O=S1(=O)C=C(Oc2ccc3ccccc3c2)c2ccccc21 |  | 3.55 µM (active) |
| COc1cc(CC(=O)O)ccc1O |  | inactive |
| CN(C)c1ccc(NC(=O)CSc2nc(N)c(C(=O)Nc3ccc(N(C)C)cc3)s2)cc1 |  | 11.2 µM (active) |
| C=CCOC(=O)C1=C(C)NC(SCC(=O)OCC)=C(C#N)C1c1ccc(C)cc1 (stereo not drawn) |  | 2.82 µM (active) |
| O=C(Nc1ccc(Cl)c(C(F)(F)F)c1)C1CCCN(S(=O)(=O)c2cnc[nH]2)C1 (stereo not drawn) |  | 0.562 µM (active) |
| Cc1cc(C)n(-c2nc3ccccc3c(=O)n2OCc2ccc(Cl)cc2)n1 |  | 0.398 µM (active) |
| CC(O)CN(CCC(N)=O)CCC(N)=O (stereo not drawn) |  | inactive |
| CCN(CC)CC[n+]1ccc2c(C)c3[nH]c4ccc(O)cc4c3c(C)c2c1 | 42.4% [at 11.4 µM] |  |
| Cc1ccc(NC(=O)/C(=C\c2ccc3c(c2)OCO3)NC(=O)c2ccco2)cc1 |  | inactive |
| Cc1noc(C)c1-c1cc(NCc2ccccc2)ncn1 |  | inactive |
| Cc1cc(C)c(C(N)=O)c(SCC(=O)c2ccc(Cl)cc2)n1 |  | 8.91 µM (active) |
| Cc1ccc(Oc2ncc(CN3CCOCC3)s2)cc1 |  | 1.78 µM (active) |
| CC(=O)Nc1ccc(S(=O)(=O)c2ccc(N)cc2)cc1 |  | 15.8 µM (active) |
| COC(=O)c1[nH]c2ccc(Br)cc2c1NC(=O)CN1CCCc2ccccc21 |  | 7.94 µM (active) |
| Cc1ccc(NC(=O)/C(=C\c2ccc([N+](=O)[O-])cc2)NC(=O)c2ccccc2)cc1 |  | 1.41 µM (active) |
| COCCCNC(=O)c1ccc2c(=O)n(CC3CCCO3)c(=S)[nH]c2c1 (stereo not drawn) |  | inactive |
| Cc1cc(C(=O)CSC(=S)SC(C)(C)C)ccc1Cl |  | 1 µM (active) |
| COc1ccc(-n2c(C)nn(C)c2=O)cc1 |  | inactive |
| Cc1cnc(CNc2ccnc(-c3ccccc3C(F)(F)F)n2)cn1 |  | inactive |
| CN(C)C[C@H]1CCC2=C(C1=O)C(c1ccc(Cl)c(Cl)c1)C1=C(CC[C@H](CN(C)C)C1=O)O2 | 13.9% [at 11.4 µM] |  |
| Cc1nc2ccccc2nc1-c1ccc(N=[N+]([O-])c2ccc(-c3nc4ccccc4nc3C)cc2)cc1 | 64.3% [at 11.4 µM] |  |
| CCOC(=O)c1cc2sc(C)cc2n1CC(=O)N1CCN(C(=O)c2ccco2)CC1 |  | 25.1 µM (active) |
| COC(=O)/C(=C\C(=O)c1ccccc1)Nc1cccc(C(F)(F)F)c1 |  | 5.01 µM (active) |
| COc1ccc(S(=O)(=O)N2CCN(CC(=O)Nc3cccc(F)c3)CC2)cc1 |  | 4.47 µM (active) |

| Structure (SMILES) | activity, negative = inhibition | AC50 |
| --- | --- | --- |
| Cc1c2cccc(Sc3ccccc3)c2c2c3c(cccc13)[S+](c1ccccc1)C2 (stereo not drawn) |  | 0.0631 µM (active) |
| CC(=O)N(C[C@@H](C)C(=O)O)c1c(I)cc(I)c(N)c1I |  | inactive |
| COc1cc(/C=C/C(=O)Nc2cc(C(F)(F)F)ccc2Cl)cc(OC)c1OC |  | 20 µM (active) |
| O=C(O)C[C@H](Cc1ccccc1)C(=O)O | -9.67% [at 11.4 µM] |  |
| CNc1cc(OC)c(C(=O)N[C@@H]2CCN(Cc3ccccc3)[C@H]2C)cc1Cl |  | inactive |
| Cc1ccccc1-c1cc(N(C)Cc2ccco2)ncn1 |  | 6.31 µM (active) |
| CC(C)CC(C(=O)OCC(=O)Nc1ncc(Cl)cc1Cl)N1C(=O)c2ccccc2C1=O (stereo not drawn) |  | 2.24 µM (active) |
| O=C(NC12CC3CC(CC(C3)C1)C2)N1CCN(c2nc(-c3ccccc3)cs2)CC1 |  | 2.82 µM (active) |
| COc1cccc(-c2nnc3n2N=C(C(C)(C)C)CS3)c1 |  | 2.82 µM (active) |
| CCOC(=O)c1ccc(OC(=O)CCCCCN=C(N)N)cc1 |  | inactive |
| CC(=O)Nc1nnc(SCc2ccc(F)cc2)s1 |  | 8.91 µM (active) |
| CC1(C)Oc2cc(N)c([N+](=O)[O-])cc2O1 |  | 10 µM (active) |
| Cc1ccccc1C(C(=O)NC1CCCC1)N(C(=O)Cc1cccs1)c1ccc2c(c1)OCCO2 (stereo not drawn) |  | 14.1 µM (active) |
| CCCCNC(=O)Cc1coc2ccc3ccccc3c12 |  | 3.16 µM (active) |
| CN(C)C(=O)c1ccc(-c2nc(NCc3cccs3)c3ccccc3n2)cc1 |  | 10 µM (active) |
| Oc1ccc(Cn2cc[nH]c2=S)cc1 |  | inactive |
| O=C(Nc1ccccc1)OCc1cc(-c2ccc(Cl)cc2)on1 |  | 2 µM (active) |
| CC[N+](CC)(CC)CC(=O)Nc1c(C)cccc1C |  | inactive |
| CC(=O)NCCNc1ncncc1-c1ccccc1C |  | inactive |
| COc1ccc(/C=C2\OC(=O)c3c(OC)cccc32)cc1OC |  | 8.91 µM (active) |
| CCN(CC)c1ccc2c(c1)OC(N)=C(C#N)C2c1cccnc1 (stereo not drawn) |  | 0.891 µM (active) |

— PubChem BioAssay AID1851 (National Center for Advancing Translational Sciences (NCATS), 2009)
